From PubChem BioAssay AID488969 (Vanderbilt High Throughput Screening Facility, 2010) come the findings set out here.

Over roughly 110,000 compounds, “z-score” has its median near -0.1; the highest 2% begin near 2. Many of the other results were omitted from the sample, so the highest values are more common in it than they were. Active and inactive are the calls of the source.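 Rule for the calls: active = z-score in the third read window above 3 or below -3; inactive = the rest.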

The target in this assay is Metabotropic glutamate receptor 8 (Rattus norvegicus) (UniProt P70579). Description: mGluR8 Gi/Go-coupled signaling modulation – cell-based, rat, thallium flux, HTS, primary screen (AID 488969). The settings on record: HEK293 rat mGluR8, GIRK (G protein-gated inwardly rectifying potassium channel) thallium flux, FluoZin2; at 10 µM; stronger effect = higher value; submaximal glutamate (EC20) added with thallium.
Metabotropic glutamate receptor 8 (Rattus norvegicus), sequence (P70579 whole entry, looked up): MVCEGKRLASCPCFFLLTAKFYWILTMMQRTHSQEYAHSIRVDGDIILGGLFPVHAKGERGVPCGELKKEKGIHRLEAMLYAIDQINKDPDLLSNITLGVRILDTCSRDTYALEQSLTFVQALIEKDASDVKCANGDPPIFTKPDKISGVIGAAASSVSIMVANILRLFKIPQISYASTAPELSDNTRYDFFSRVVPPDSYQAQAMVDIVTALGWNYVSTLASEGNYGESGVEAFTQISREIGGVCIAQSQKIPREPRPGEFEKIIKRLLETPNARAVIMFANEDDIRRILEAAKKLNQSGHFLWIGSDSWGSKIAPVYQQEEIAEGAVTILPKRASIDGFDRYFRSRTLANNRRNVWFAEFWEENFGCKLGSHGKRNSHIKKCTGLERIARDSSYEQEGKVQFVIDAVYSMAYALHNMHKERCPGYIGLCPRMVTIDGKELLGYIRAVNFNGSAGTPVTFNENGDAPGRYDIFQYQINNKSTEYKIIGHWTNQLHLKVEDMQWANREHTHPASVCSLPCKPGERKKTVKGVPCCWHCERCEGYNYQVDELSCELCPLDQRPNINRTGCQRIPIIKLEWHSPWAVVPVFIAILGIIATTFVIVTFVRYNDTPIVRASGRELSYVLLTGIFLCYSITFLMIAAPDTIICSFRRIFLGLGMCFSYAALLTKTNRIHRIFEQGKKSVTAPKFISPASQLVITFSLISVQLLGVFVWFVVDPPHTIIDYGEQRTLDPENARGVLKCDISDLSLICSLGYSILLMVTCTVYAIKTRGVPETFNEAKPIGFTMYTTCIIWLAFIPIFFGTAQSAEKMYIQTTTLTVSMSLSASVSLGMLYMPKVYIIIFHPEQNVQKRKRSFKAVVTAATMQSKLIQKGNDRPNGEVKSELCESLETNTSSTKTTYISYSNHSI
As to `CCOC(=O)Cc1csc(NC(=S)NC(=O)C(C)(C)C)n1`, the z-score is 1.73.

With `Cc1[nH]n2c(=O)cc(C(C)(C)C)nc2c1-c1ccccc1`, the z-score is 4.43 (active).

In the case of `CCc1cc(C(c2ccc(OC)c(OC)c2)N2CCOCC2)c(NC(=O)c2ccccc2)s1` (configuration not stated), the z-score is -0.47.

Regarding `Cc1cc(Cl)ccc1N=C1N=C(N)c2ccccc21`, the z-score was -1.75.

Consider `COc1ccc(C2c3ccc4ccccc4c3Oc3ncn(CCN4CCOCC4)c(=N)c32)cc1` (configuration not stated), for which the z-score is 4.1 (active).

`COc1cccc(OCC(=O)N(Cc2nc(-c3ccc(Cl)cc3)no2)C(C)C)c1` gave a z-score of 0.0492.

`CCCC(=O)NC(NC(=S)Nc1c(C)n(C)n(-c2ccccc2)c1=O)C(Cl)(Cl)Cl` (configuration not stated) returned a z-score of -0.165.

Molecule `Cc1cc(=O)n2[nH]c(-c3ccccc3Cl)cc2n1` had a z-score of -0.0492.

`O=C(NCC1CCCO1)c1c(O)c2c([nH]c1=O)CCCC2` (configuration not stated) returned a z-score of 2.44.

The molecule `CCC(=O)Nc1ccc(-c2csc(NNC(C)=O)n2)cc1` yielded a z-score of -0.182.

Turning to `O=C(CCCN1C(=O)c2cccc3cccc(c23)C1=O)N1CCN(c2ccccn2)CC1`, the z-score was 0.0204.

Molecule `CC(Sc1ncnc2ccccc12)C(=O)Nc1ccc2c(c1)OCCO2` (configuration not stated) returned a z-score of -0.25.

For the molecule `O=C(NC(=S)N1CCCCCC1)C1CC1`, the z-score turned out to be 0.000532.

`CC(C(=O)N1c2ccccc2CCc2ccccc21)n1nnc(-c2ccc(N(C)C)cc2)n1` (configuration not stated) registered a z-score of 0.255.

As for `O=C(CCc1ccccc1)NNC(=S)NC(=O)c1ccc(Cl)cc1`, the z-score is 3.03 (active).

On to `O=C(CCN1C(=O)COc2ccccc21)NCCCN1CCc2ccccc2C1`, for which the z-score is 7.6 (active).

On to `CCOc1ccc(C(=O)CC(=O)C(=O)NCCc2ccc(OC)c(OC)c2)cc1`, for which the z-score was -0.0424.

For `NC(=O)SCC(=O)Nc1ccc(Cl)cc1`, the z-score is 5.18 (active).

In the case of `CCOc1ccc(NC(=O)Nc2ccc3nccnc3c2)cc1`, the z-score came to -0.163.

For the molecule `Cn1c(=O)c2c(ncn2CC(=O)OCC(=O)Nc2ccccc2Cl)n(C)c1=O`, the z-score was -0.159.

`Cc1c(O)nc(SCC(=O)Nc2ccc3c4c(cccc24)CC3)n(-c2ccccc2)c1=O` had a z-score of -0.768.

Molecule `O=C(NCCN1CCOCC1)C1CCC(=O)N1Cc1ccc(F)cc1` (configuration not stated) registered a z-score of 0.194.

Take `CCCn1c(=N)n(CC(O)COc2cccc(C)c2)c2ccccc21` (configuration not stated): the z-score is 3.74 (active).

`CC(C)(C)S(=O)(=O)c1ccc(S(=O)(=O)C(C)(C)C)s1` showed a z-score of 2.32.

Turning to `Cc1cccc(Cn2c(C(C)O)nc3ccccc32)c1` (configuration not stated), the z-score came to -0.101.

`CCOC(=O)c1c(NC(=O)CCN2C(=O)c3ccccc3C2=O)sc(C(=O)OC(C)C)c1C` had a z-score of -0.193.

For `CCOCc1c(C(=O)OCC(=O)Nc2ccc(C)c(S(=O)(=O)N(C)C)c2)oc2ccccc12`, the z-score was 9.51 (active).

Molecule `NC(=S)N/N=C/c1ccc(C(F)(F)F)cc1` showed a z-score of 0.721.

Molecule `O=C(NN=C1C2CC3CC(C2)CC1C3)c1cc(Cl)ccc1O` came in with a z-score of 0.0729.

Turning to `Cc1c(NC(=O)C2CC=CCC2C(=O)O)c(=O)n(-c2ccccc2)n1C` (configuration not stated), the z-score came out at 2.16.

`Cc1csc(NC(=O)CSCC(=O)Nc2ccccc2)n1` had a z-score of 0.462.

For the molecule `Cc1ccc(C(=O)Nc2nc(-c3ccccc3)c(-c3ccccc3)o2)cc1`, the z-score is 3.53 (active).

`Cc1ccc(-c2c(C)n([O-])c3c([n+]2=O)CCCCC3)o1` registered a z-score of -0.48.

`C=C(C)CNC(=S)N/N=C(\C)c1ccc(OC)cc1` had a z-score of -1.56.

As to `COCCCNC(=O)CS(=O)(=O)Cc1nc(-c2cccc(OC)c2)oc1C`, the z-score is 0.565.

With `CCC(C)NC(=O)CSc1nc2ccccc2c(=O)n1Cc1ccc(OC)cc1` (configuration not stated), the z-score is 3.19 (active).

Molecule `O=C(Nc1ccc(N2CCOCC2)cc1)C1CC1` gave a z-score of 0.35.

Consider `CN(C(=O)c1ccccn1)c1nnc(-c2ccccn2)s1`, for which the z-score was found to be 2.29.

In turn, `O=C(Cn1c(=O)n(Cc2ccccc2)c(=O)c2ccccc21)NCc1ccco1` had a z-score of -1.05.

Molecule `CCOc1c(OC(C)=O)ccc(/C=C/c2ccc3cccc(OC(C)=O)c3n2)c1[N+](=O)[O-]` had a z-score of -0.227.

For `C=C(C)C1CC=C(CN2CCC(C(=O)OCC)CC2)CC1` (configuration not stated), the z-score was 0.503.

On to `CCCCCCc1cc2cc(C(=O)NCc3ccccc3)c(=N)oc2cc1O`, for which the z-score was determined as 0.891.

Molecule `CCc1ccc(C(C)NC(=O)/C=C/c2ccc(Br)cc2)cc1` (configuration not stated) gave a z-score of -0.0914.

With `CCN(CC)S(=O)(=O)c1ccc(N2CCOCC2)c(NC(=O)Cc2ccc(Cl)cc2)c1`, the z-score was found to be 0.141.

Take `O=C(CSc1nc(-c2ccccc2)cc(=O)[nH]1)N1CCc2ccccc21`: the z-score was 9.86 (active).

Take `Cc1cc(C)cc(OCCCCCNCCO)c1`: the z-score was -0.911.

With `CCOc1ccccc1N1CCN(C(=S)Nc2ccc(S(N)(=O)=O)cc2)CC1`, the z-score is -0.356.

For `COc1cc(C(=O)NNC2=CC(=O)CC(C)(C)C2)cc(OC)c1OC`, the z-score was -0.21.

Turning to `COc1ccc(-c2nc(N)n(C(=O)c3ccc(C)cc3)n2)cc1`, the z-score is 0.106.

On to `Cc1ccc(C)c(NC(=S)c2nc3ccccc3s2)c1`, for which the z-score is 8.98 (active).

Take `CCOC(=O)c1cc(-c2ccccc2)sc1NC(=O)C(C)OC(=O)c1cccnc1OCC` (configuration not stated): the z-score was 0.0703.

For the molecule `COC(=O)c1[nH]c2ccc(C)cc2c1NC(=O)CCN1CCN(Cc2ccc3c(c2)OCO3)CC1`, the z-score is 9.23 (active).

With `COCCC(=O)NC12CC3CC(CC(C3)C1)C2`, the z-score stood at -0.301.

Molecule `O=C(Nc1ccccc1)/C(=C\c1ccc2c(c1)OCO2)NC(=O)c1ccco1` gave a z-score of -0.0407.

Molecule `COC(=O)C1=C(C)NC2=C(C(=O)CC(C)(C)C2)C1c1ccsc1` (configuration not stated) came in with a z-score of 0.803.

For `O=C1Nc2ccccc2C12OCCCO2`, the z-score is 0.489.

The molecule `O=C1C2C(c3ccccc3)C=CC(c3ccccc3)C2C(=O)N1CCCO` (configuration not stated) registered a z-score of -0.894.

In the case of `CCC(c1nnnn1CCOC)N(Cc1ccc(C)cc1)Cc1cc2cc(OC)ccc2[nH]c1=O` (configuration not stated), the z-score worked out at 0.378.

`O=c1oc2ccccc2c(N2CCCC2)c1CN1CCCC1` displayed a z-score of -0.557.

Consider `CCn1cc(C(=O)N2CCN(Cc3ccc4c(c3)OCO4)CC2)c(=O)c2ccc(C)nc21`, for which the z-score was -0.451.

As to `Cc1ccc(S(=O)(=O)N(C)C)cc1NC(=O)COC(=O)c1ccc2c(c1)OCO2`, the z-score is 1.63.

Consider `Cc1nc(NCCc2ccc(S(N)(=O)=O)cc2)c2c(C)c(C)sc2n1`, for which the z-score was 6.05 (active).

Molecule `CC(=O)Nc1c(C(=O)N2CCOCC2)cnn1-c1ccc(C)c(C)c1` yielded a z-score of -0.0497.

`O=C(O)C1C2C=CC(O2)C1C(=O)Nc1ccc(S(=O)(=O)N2CCc3ccccc32)cc1` (configuration not stated) yielded a z-score of -0.0204.

In turn, `Cc1ccc(NC(=S)N/N=C/c2ccc(OCCC(C)C)cc2)c(C)c1` registered a z-score of 0.599.

In the case of `COC(=O)[C@@H](NC(=O)Nc1ccc2c(c1)OCCO2)C(C)C`, the z-score came out at 0.876.

With `CCCCn1c(SCC(=O)N2CCC(C)CC2)nc2ccsc2c1=O`, the z-score was -1.86.

In turn, `C=C(C)C1CC=C(C)/C(=N/NC(=O)COc2ccc(C)cc2)C1` (configuration not stated) displayed a z-score of 1.47.

For `Cc1ccc(S(=O)(=O)Nc2ccc3c(c2)CCC3)cc1`, the z-score turned out to be -0.101.

`O=C(N/N=C/c1cccs1)c1cccs1` showed a z-score of 0.0886.

Molecule `COc1cccc(C(=O)OC2CCCN(C)C2)c1` (configuration not stated) gave a z-score of -0.125.

As for `CCCCCCC(=O)N/N=C1\CCCc2ccccc21`, the z-score turned out to be -0.118.

As for `Cc1ccc(Cn2c(SCC(=O)N/N=C/c3ccc(C)o3)nc3ccccc32)cc1`, the z-score was determined as -0.169.

Take `CCOC(=O)c1sc(/N=C/c2c(C)[nH]n(-c3ccccc3)c2=O)c(C#N)c1C`: the z-score is -0.156.

Turning to `O=C(NC(=S)Nc1ccccc1)c1csnn1`, the z-score was 12.4 (active).

Molecule `COCCCNCCCCOc1ccccc1-c1ccccc1` showed a z-score of 0.319.

On to `O=c1[nH]c2sc3c(c2c(=O)n1Cc1ccccc1)CCC3`, for which the z-score came to -0.117.

The molecule `CCn1c(/C=C2\C(=O)Nc3ccccc32)nc2ccccc2c1=O` showed a z-score of -0.221.

Molecule `COc1ccc(NC(=O)CN2CCCCC2)cc1` had a z-score of 0.473.

Take `COc1cccc(/C=N/n2c(=S)n(C)c3ccccc32)c1OC`: the z-score stood at 2.32.

Regarding `COc1ccc(Cl)cc1N(C)C(=O)CCc1nc(-c2ccc(C)cc2)no1`, the z-score was 0.139.

Regarding `CCC(=O)OCCn1c(Br)nc2c1c(=O)[nH]c(=O)n2C`, the z-score was -0.265.

The molecule `Cc1ccc(-n2nnnc2-c2cnn(-c3cccc(F)c3)c2C(F)(F)F)cc1` showed a z-score of 0.0555.

In turn, `C#CCn1c(=NC(=O)c2ccccc2[N+](=O)[O-])sc2cc(S(C)(=O)=O)ccc21` returned a z-score of -0.119.

`COc1ccc(N(CC(=O)Nc2ccccc2SC)S(C)(=O)=O)cc1OC` yielded a z-score of 0.573.

`CC(=NC1CC1)c1c(-c2ccccc2)[nH]n(-c2nc3ccccc3s2)c1=O` registered a z-score of -0.25.

`Cc1ccccc1NC(=O)NCCc1nc2ccccc2[nH]1` returned a z-score of -0.0805.

Regarding `S=C(N/N=C/c1ccc(Cl)cc1)N1CCOCC1`, the z-score is 11.9 (active).

Consider `O=C(CSc1ccc(Cl)cc1)N1CCN(c2ncc(C(F)(F)F)cc2Cl)CC1`, for which the z-score stood at -0.0561.

With `CCCNC1=C(N(C(C)=O)c2cccc(F)c2)C(=O)c2ccccc2C1=O`, the z-score worked out at -1.55.

`CC1=NN(c2ccccc2)C(=O)C1N=Nc1ccccc1` (configuration not stated) registered a z-score of 0.244.

`C=CCNC(=O)NC(=O)COC(=O)CCCSc1nc2ccccc2[nH]1` gave a z-score of -0.828.

`CC(=O)c1ccc(NC(=O)COC(=O)CCC(=O)c2cccs2)cc1` registered a z-score of 0.114.

As to `CC(=O)Nc1nc2ccc(C(=O)NC3CCCCC3)cc2s1`, the z-score came out at -0.32.

The molecule `Cc1cccc(N=C2NC(=O)/C(=C\c3cccs3)S2)c1` came in with a z-score of 0.692.

Molecule `COc1cc2[nH]c(=S)n(CCN3CCOCC3)c(=O)c2cc1OC` gave a z-score of -0.262.

For `O=C(COC(=O)c1cc(-c2cccs2)nn1-c1ccccc1)Nc1ccc(Cl)c([N+](=O)[O-])c1`, the z-score turned out to be 0.0111.

With `O=CN1CCN(C(C(=O)NC2CCCC2)c2ccc(Cl)cc2)CC1` (configuration not stated), the z-score stood at 0.0147.

`C/C=C/c1ccc(OCCOCCOc2cccc3cccnc23)c(OC)c1` registered a z-score of -0.356.

For `O=C(CCSCCc1ccccn1)Nc1ccc(Br)cc1F`, the z-score was determined as -0.191.

The molecule `Cc1cc(C(=O)NCCCC(=O)O)c(C)o1` had a z-score of -0.154.

For the molecule `O=C(Cc1ccccc1)N/N=C/c1cc(Br)c(Br)o1`, the z-score was -0.248.

Molecule `CN1C(=O)/C(=C/c2ccc3c(c2)OCO3)N=C1c1ccccc1` gave a z-score of 0.393.

`CCOC(=O)Cc1csc(NC(=S)NC(=O)c2ccc(Cl)cc2)n1`: the z-score stood at 2.1.

Take `O=C(CSc1ccc(Cl)cc1)N1CCN(c2ccc(Cl)cc2[N+](=O)[O-])CC1`: the z-score was -0.109.

`O=C(Nc1nnc(-c2ccc(Cl)cc2)o1)Nc1ccccc1Cl` returned a z-score of 1.85.

Consider `CCOC(=O)c1cnn2c(C)cc(-c3ccccc3)nc12`, for which the z-score came to 2.74.

For `CC(Oc1ccc(Cl)cc1)C(=O)NNC(=S)NC(=O)c1ccco1` (configuration not stated), the z-score was 5.62 (active).

`Cc1ccc(Nc2nc3nonc3nc2N(C)C)cc1`: the z-score was -0.0276.

As to `CC1=CC(c2ccccc2)n2nc(N3C(=O)C4CC=CCC4C3=O)nc2N1` (configuration not stated), the z-score was -0.783.

On to `COc1ccc(Cn2c(-c3ccco3)nc3oc4ccccc4c(=O)c3c2=O)cc1`, for which the z-score is 0.403.

`CC(C)COC(=O)c1nnsc1NC(=O)Nc1ccccc1` yielded a z-score of 0.142.

In turn, `CC(C)c1[nH]nc2c1C(c1cccc(OC(=O)N3CCOCC3)c1)C(C#N)=C(N)O2` (configuration not stated) gave a z-score of -1.23.

`CCN(CC)CCn1c(=S)[nH]c2cc3c(cc2c1=O)OCO3` returned a z-score of -0.565.

Take `Cc1cc(C)c2oc(-c3ccc(C)c(NC(=S)NC(=O)c4cccs4)c3)nc2c1`: the z-score is 3.57 (active).

For `COCCCNC(=O)c1cccc(NC(=O)c2ccccc2)c1`, the z-score is -0.13.

`O=C(OC(C(=O)NC1CCCCC1)c1ccccc1)c1ccco1` (configuration not stated): the z-score is -0.0658.
